# The campaign covered roughly 31,000 sequences. About 1,400 (4.5%) were called active. This excerpt belongs to a sample that is enriched for actives. Values without a mark were called inactive.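 Rule for the calls: active = median seed-adjusted z-score above 1 or below -1; inactive = the rest.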
# Assay: Novel Modifiers of Survival Motor Neuron (SMN) Protein: Gene Identification via Genome-wide siRNA Screen;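 note: luminescence tracks full-length SMN protein made from the SMN2 reporter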
# Conditions: HEK293T SMN2-luciferase reporter, siRNA knockdown, 72 h; actives lie on both sides
# How it was run: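 Each of three siRNAs per gene is reverse-transfected (1 pmol) into reporter HEK293T cells whose luciferase output tracks SMN protein level. After 72 h culture, ONE-Glo luminescence is control-normalized, log10-transformed and MAD-standardized; Common Seed Analysis deprioritizes seed-driven hits.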
row,Sequence,median seed-adjusted z-score
1,GGCACUCAGCGCAAGAAGATT against TIGD5,0
2,GGAGGUUUGUAGAAUAUGUTT against XYLT1,-0.274
3,GCAGAGAUCAGCAACGUGATT against KRT77,-0.0863
4,GAGUUGAAGUUAAAGUAAATT against MORF4,0.0121
5,CGGUCAAUGUUCUAAAGAUTT against CACNG5,-0.41
6,AAUAUUUGCUGUUCGUCAATT against MOCS2,0.0327
7,CGUCAGUGCUUCGCAUACATT against ZBTB45,0
8,CGUAUACUAUUAUCACGUUTT against ATP6V0A1,0.103
9,GGCGAACUGUUUUAGAAGATT against CCNB2,0.0328
10,GGCUUGACCUUUUUCGUCUTT against DYNC2H1,-0.613
11,GAAUUGACUUCUUGUCUAATT against RAB41,-0.534
12,CAAACAUCCAUAUCUAUGATT against NMT1,0.18
13,GGUGGUAUCCUGUUCACAATT against TM9SF4,-0.0191
14,GGUAAUGCUUUAUUCCAAATT against ZNF677,-0.441
15,GCUUUAGAAUACAUACCAATT against IFIT2,-0.0205
16,GCACCAGCGAGAGAAGAGATT against PLA2G3,0.543
17,GGCUCCUUAUAUGACUAUUTT against ACVR1C,-0.0005
18,CAAAUCCUGUCUAACAAAATT against MYH7,0.659
19,GCAAUAGGAUGGAUGAUCATT against GPSM2,-0.755
20,AGAUCUACCCAGACCCGGATT against TRAF4,-1.16 (active)
21,UCAGUUACCUGCAUACCAATT against AEBP1,-0.0536
22,CAACAGAAUAUGCCGUAUATT against SNRPA1,-2.71 (active)
23,GGAACAACGGUGGAGAUUUTT against ITGB5,-0.00882
24,GGUGAAUGCUGAUGACUCUTT against CLDN16,-0.868
25,CUGUUCCAGUUGUGGCUCUTT against KRTAP5-1,0
26,GGAGUAACUGAGAUAGAAATT against AGPAT3,0
27,CAUACUCAUUCUUGCAAUATT against PHOSPHO2,-0.247

row,Sequence,median seed-adjusted z-score
1,GAAAAUCGAAAGACUAAAATT against UTP11L,-0.755
2,GCAUUGUGAUCGAGGACAATT against HCN2,0
3,GGAAGAAAUUAGCUAAAAATT against MKI67IP,0.426
4,CAAACUCUACAUCACCUUUTT against GPR32,-1.2 (active)
5,GCCUGGUUUUGGAUACAAATT against LTA4H,-0.742
6,GGAUCGGAUAAAUAACAGUTT against HEY2,-0.0831
7,GCCUGGGUCAAAUACAGUATT against KLHL20,-0.0828
8,CAACUAUAGUGCUCCCAGUTT against ZFP36L1,-0.933
9,GGAAGAUGUUGACAUAUUUTT against ACAT2,1.25 (active)
10,CAGACACCUUCAUACCUUATT against BHMT,0
11,ACAGUGUAUUCAAACAGUATT against NGF,-0.325
12,CUGUUGAGGUUGUUAUUGATT against GABPA,1.43 (active)
13,GAGCAUGUUUUUACCCUUUTT against MGC17403,0.204
14,GGGUCCCUAUUAUCCAGCATT against BAT3,0.567
15,GCCUCUAAGAGCUGAGAGATT against PRSS33,-0.588
16,CGGUCCAAAUUGAAAGCGATT against STX1B,0.229
17,CGAGAGUAAUUUGAAGAAUTT against SIGMAR1,-1.4 (active)
18,CCGUUGUUGUAAGAAGAAATT against MICA,-0.0635
19,ACAUGACCAUGGAAGCUGATT against HIPK4,0
20,GCUUGGAGGAUUUCAUGGATT against POFUT1,0
21,CGAUGAAGGGUUCCGAUUATT against CR1,0.143
22,GAAUAUCGGUUGGAUUAUATT against ITGAV,1.17 (active)
23,CGUGGGAUGCUCAAAGAUATT against EZR,0.0344
24,ACUUCAAGCUCCUAAGCCATT against HBA1,-1.03 (active)
25,GGACCCAAGUCUUGCUGCATT against CARD18,0.568
26,CCAUCCCAAAUUUACAACATT against SARS2,0.524
27,CUCCCUCGGUUAUAAAGAUTT against SLC4A5,1.3 (active)

# Source: PubChem BioAssay AID1347426 (Functional Genomics Laboratory (NCATS/FGL), 2020)
